# A number with no mark means an inactive call.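 The calls were made as follows, unless noted: active = viability at or below 27.92% in each of two runs, the all-compound median minus 4 SD; inconclusive = no clear call, values can overlap the other calls; inactive = the rest.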 Inconclusive results are not listed.
# Experiment: growth suppression of PTEN-deleted HCT116, pilot screen, cell-based, HCT116 clonal line, CellTiter-Glo (AID 824);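 also: 0% = 20 µM Hyamine control and 100% = vehicle cell control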
# Settings: 60 h, at 10 µM, hits give low values
row,Structure (SMILES),viability
1,CCN1C(=O)c2ccccc2Sc2ccc(C(=O)NCCN3CCOCC3)cc21,101%
2,COc1cccc(-n2c(Cc3cc(=O)[nH]c(=O)[nH]3)nnc2SCC(=O)Nc2ccccc2)c1,97.8%
3,CC1CCCCN1C(=O)c1ccccc1NC(=O)c1ccco1 (stereo not given),96.5%
4,CC1(C)CC(=O)C=C(NCCN2CCN(C(=O)Nc3ccc(Cl)c(Cl)c3)CC2)C1,90.1%
5,COc1ccccc1C(=O)Nc1nnc(-c2ccc(Cl)cc2)o1,98.1%
6,CCOC(=O)c1cc2c(=O)n3ccccc3nc2n(C(C)C)c1=NC(=O)c1ccncc1,94.7%
7,CCOc1ccc(OCC)c(NC(=O)CN2CCC(NC(=O)c3cccc(F)c3)CC2)c1,78.7%
8,CC(C)c1nnc(NC(=O)CCN2C(=O)c3ccccc3C2=O)s1,106%
9,CCOC(=O)C1Cn2c(nc3c(c2=O)C(C)(CC)Cc2ccccc2-3)S1 (stereo not given),77.7%
10,O=C(CCCCn1c(=O)[nH]c2ccccc2c1=O)NC1CCN(Cc2ccccc2)CC1,89%
11,COCCNC(=O)C1CC(=O)N(c2ccc(F)c(Cl)c2)C1 (stereo not given),95.7%
12,Cc1ccc2oc(=O)c3cnn(CC(=O)N4CCCCCC4)c3c2c1,89.1%
13,Cc1onc(-c2ccccc2Cl)c1C(=O)N1CCCCC1C(=O)O (stereo not given),98.6%
14,Cc1c(Cl)cccc1NC(=O)CN1C(=O)CSc2ncccc21,89.5%
15,Cc1cnc(C(=O)OCC(=O)Nc2ccc(Cl)cc2)cn1,92.8%
16,Cc1cc(C)nc(N(C#N)Cc2ccccc2Cl)n1,95.5%
17,CC(C)(C)c1nnc2sc(SCC(=O)c3cccs3)nn2c1=O,81.8%
18,COCCNC(=O)CN(c1cc(C(F)(F)F)ccc1Cl)S(C)(=O)=O,97.5%
19,O=C(O)Cc1ccc(NC(=O)C2CCCCC2C(=O)O)cc1 (stereo not given),103%
20,Cn1c(=O)c2c(nc(CN3CCN(Cc4ccccc4)CC3)n2Cc2ccccc2)n(C)c1=O,88%

row,Structure (SMILES),viability
1,CCCCCOC(=O)Cn1c(=O)oc2ccccc21,97.8%
2,COc1ccccc1S(=O)(=O)Cc1ccc(C(=O)NCCN(C)C)o1,98.2%
3,COc1ccc(OC)c2c1CC(C)(C)NC2=O,96.9%
4,CCN1CCN(CCNC(=O)CS(=O)(=O)Cc2nc(-c3ccc(C)cc3)oc2C)CC1,93.7%
5,CCN1CCN(CC(=O)Nc2cccc(C)c2C)C(=O)C1=O,90.9%
6,O=C(O)CC1SC(=Nc2ccccc2)N(c2ccccc2)C1=O (stereo not given),99.4%
7,O=S(=O)(NCCN1CCCC1)c1cccc2cccnc12,92.9%
8,CCCCOC(=O)CCc1n[nH]c(=O)[nH]c1=O,99%
9,COc1ccc(OC)c(S(=O)(=O)NCCc2cn3ccsc3n2)c1,103%
10,c1ccc(N2CCOCC2)c(Nc2nc3ccccc3n3cnnc23)c1,49.1%
11,COc1cc(OC)cc(C(=O)OCn2nnc3ccccc3c2=O)c1,96.1%
12,CCn1c(C(=O)N2CCc3ccccc3C2)cc2sccc21,74.5%
13,CC(=O)Nc1ccc(NC(=O)CCC(=O)NCCO)cc1,92.8%
14,COCCNC(=O)c1cc2c(-c3ccc(Cl)cc3)nn(C)c2s1,71%
15,CCn1c(=NC(=O)CSC(C)=O)sc2cc(OC)ccc21,77.2%
16,O=C(Cc1n[nH]c(=O)c2ccccc12)NCc1ccccn1,99%
17,O=C(Nc1ccc(-c2nc3cccnc3s2)cc1)c1ccc(Br)o1,101%
18,CCOC(=O)Cn1c(=O)oc2cc(S(=O)(=O)Nc3cccc(C)c3)ccc21,79%
19,COc1ccc(C2=NOC(C(=O)N3CCN(c4ccccc4OC)CC3)C2)cc1 (stereo not given),88.5%
20,Cc1cccc(C)c1N1C(=O)c2ccccc2C1=O,92.7%

# Experiment: inhibitors of the yeast RAM network, pilot screen, dse1pr::URA3 reporter, 5-FOA selection (AID 869;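 active = inhibition over a set limit, the all-compound mean plus 3 SD, in both replicate runs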;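 also: 0% = DMSO wells with no growth and 100% = 10 µM 1-NA-PP1 with full growth; RAM network block rescues cells from 5-FOA so hits raise OD615 growth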)
# Settings: S. cerevisiae dse1pr::URA3 5-FOA growth, OD615, 2 d; at 10 µM; hits give high values; strain carries analog-sensitive mutant Cbk1 kinase
row,Structure (SMILES),inhibition
1,CCN1C(=O)c2ccccc2Sc2ccc(C(=O)NCCN3CCOCC3)cc21,-0.985%
2,COc1cccc(-n2c(Cc3cc(=O)[nH]c(=O)[nH]3)nnc2SCC(=O)Nc2ccccc2)c1,1.61%
3,CC1CCCCN1C(=O)c1ccccc1NC(=O)c1ccco1 (stereo not given),2.17%
4,CC1(C)CC(=O)C=C(NCCN2CCN(C(=O)Nc3ccc(Cl)c(Cl)c3)CC2)C1,-0.235%
5,COc1ccccc1C(=O)Nc1nnc(-c2ccc(Cl)cc2)o1,0.395%
6,CCOC(=O)c1cc2c(=O)n3ccccc3nc2n(C(C)C)c1=NC(=O)c1ccncc1,-0.45%
7,CCOc1ccc(OCC)c(NC(=O)CN2CCC(NC(=O)c3cccc(F)c3)CC2)c1,2.31%
8,CC(C)c1nnc(NC(=O)CCN2C(=O)c3ccccc3C2=O)s1,3.73%
9,CCOC(=O)C1Cn2c(nc3c(c2=O)C(C)(CC)Cc2ccccc2-3)S1 (stereo not given),1.5%
10,O=C(CCCCn1c(=O)[nH]c2ccccc2c1=O)NC1CCN(Cc2ccccc2)CC1,0.41%
11,COCCNC(=O)C1CC(=O)N(c2ccc(F)c(Cl)c2)C1 (stereo not given),0.835%
12,Cc1ccc2oc(=O)c3cnn(CC(=O)N4CCCCCC4)c3c2c1,1.46%
13,Cc1onc(-c2ccccc2Cl)c1C(=O)N1CCCCC1C(=O)O (stereo not given),0.055%
14,Cc1c(Cl)cccc1NC(=O)CN1C(=O)CSc2ncccc21,-0.01%
15,Cc1cnc(C(=O)OCC(=O)Nc2ccc(Cl)cc2)cn1,3.85%
16,Cc1cc(C)nc(N(C#N)Cc2ccccc2Cl)n1,1.48%
17,CC(C)(C)c1nnc2sc(SCC(=O)c3cccs3)nn2c1=O,2.62%
18,COCCNC(=O)CN(c1cc(C(F)(F)F)ccc1Cl)S(C)(=O)=O,3.02%
19,O=C(O)Cc1ccc(NC(=O)C2CCCCC2C(=O)O)cc1 (stereo not given),0.385%
20,Cn1c(=O)c2c(nc(CN3CCN(Cc4ccccc4)CC3)n2Cc2ccccc2)n(C)c1=O,2.02%

row,Structure (SMILES),inhibition
1,CCCCCOC(=O)Cn1c(=O)oc2ccccc21,0.385%
2,COc1ccccc1S(=O)(=O)Cc1ccc(C(=O)NCCN(C)C)o1,1.9%
3,COc1ccc(OC)c2c1CC(C)(C)NC2=O,1.83%
4,CCN1CCN(CCNC(=O)CS(=O)(=O)Cc2nc(-c3ccc(C)cc3)oc2C)CC1,0.22%
5,CCN1CCN(CC(=O)Nc2cccc(C)c2C)C(=O)C1=O,2.46%
6,O=C(O)CC1SC(=Nc2ccccc2)N(c2ccccc2)C1=O (stereo not given),1.24%
7,O=S(=O)(NCCN1CCCC1)c1cccc2cccnc12,0.34%
8,CCCCOC(=O)CCc1n[nH]c(=O)[nH]c1=O,2.12%
9,COc1ccc(OC)c(S(=O)(=O)NCCc2cn3ccsc3n2)c1,3.81%
10,c1ccc(N2CCOCC2)c(Nc2nc3ccccc3n3cnnc23)c1,1.02%
11,COc1cc(OC)cc(C(=O)OCn2nnc3ccccc3c2=O)c1,1.33%
12,CCn1c(C(=O)N2CCc3ccccc3C2)cc2sccc21,0.465%
13,CC(=O)Nc1ccc(NC(=O)CCC(=O)NCCO)cc1,0.825%
14,COCCNC(=O)c1cc2c(-c3ccc(Cl)cc3)nn(C)c2s1,0.32%
15,CCn1c(=NC(=O)CSC(C)=O)sc2cc(OC)ccc21,1.25%
16,O=C(Cc1n[nH]c(=O)c2ccccc12)NCc1ccccn1,1.48%
17,O=C(Nc1ccc(-c2nc3cccnc3s2)cc1)c1ccc(Br)o1,1.11%
18,CCOC(=O)Cn1c(=O)oc2cc(S(=O)(=O)Nc3cccc(C)c3)ccc21,1%
19,COc1ccc(C2=NOC(C(=O)N3CCN(c4ccccc4OC)CC3)C2)cc1 (stereo not given),2.17%
20,Cc1cccc(C)c1N1C(=O)c2ccccc2C1=O,0.535%
